# RXFP1 antagonist: RXFP1 (human) relaxin receptor antagonism; Q9HBX9; HEK293-RXFP1, relaxin-stimulated cAMP HTRF, 30 min; hits give low values; activity change, negative = inhibition, % at 57.5 µM; hit rate 0.59% among 350,000; AID 1259400;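 active means activity change of -60% or lower, but not beyond a set lower limit; inconclusive means change between -60% and -40%, or beyond the set limit; inactive means change above -40%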; further: on the % scale 0 is the no-effect control and ±100 the full control effect
# Target sequence (Q9HBX9 whole entry, looked up): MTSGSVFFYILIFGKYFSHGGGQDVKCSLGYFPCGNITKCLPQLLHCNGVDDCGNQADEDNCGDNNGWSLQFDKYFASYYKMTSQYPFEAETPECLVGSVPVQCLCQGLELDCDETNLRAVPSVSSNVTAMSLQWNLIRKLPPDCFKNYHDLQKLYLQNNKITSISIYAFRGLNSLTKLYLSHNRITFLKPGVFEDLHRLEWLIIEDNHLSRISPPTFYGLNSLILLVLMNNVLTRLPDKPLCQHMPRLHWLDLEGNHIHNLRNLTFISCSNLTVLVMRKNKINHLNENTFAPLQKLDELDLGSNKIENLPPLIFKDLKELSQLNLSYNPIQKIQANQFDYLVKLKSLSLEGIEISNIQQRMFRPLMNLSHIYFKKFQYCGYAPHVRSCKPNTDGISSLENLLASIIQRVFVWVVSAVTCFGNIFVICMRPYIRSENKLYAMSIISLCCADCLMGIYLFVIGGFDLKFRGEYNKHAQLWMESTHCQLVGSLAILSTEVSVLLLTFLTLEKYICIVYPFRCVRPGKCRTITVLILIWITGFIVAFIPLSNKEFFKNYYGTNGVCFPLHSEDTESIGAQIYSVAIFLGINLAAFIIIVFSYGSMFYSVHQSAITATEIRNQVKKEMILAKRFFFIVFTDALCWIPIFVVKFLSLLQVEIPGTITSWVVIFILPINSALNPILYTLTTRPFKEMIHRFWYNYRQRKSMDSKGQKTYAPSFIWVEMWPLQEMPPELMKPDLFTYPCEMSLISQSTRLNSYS
# gsp antag: antagonizes gsp, the McCune-Albright syndrome mutation; gsp-mutant cells, cAMP HTRF, 30 min; Potency, µM (top dose mostly 76.9 µM), inactives show at the top dose activity change, negative = inhibition, usual class: inhibitors; hit rate 0.4% among 340,000; AID 624288; calls by dose curve; cell line not stated here;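 further: intracellular cAMP measured with PDE inhibitor Ro 20-1724 present during compound exposure; potency means the concentration at half of the fitted maximal effect; on the % scale 0 is the no-effect control and ±100 the full control effect; nearly all actives have a fitted effect of over 65% in size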
#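 G418-selected cells were plated in DMEM/10% FBS for 16-24 h at 37C, then treated with compounds plus the PDE inhibitor […] (300 uM solution added) for 30 min at 37C. Intracellular cAMP was measured by HTRF after 30 min lysis at room temperature.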
# gsp ag: activates gsp, the McCune-Albright syndrome mutation; gsp mutant cells, cAMP HTRF, 30 min; AID 624287; hit rate 0.13% among 340,000; Potency, µM (series often up to 76.9 µM), for the others: top-dose activation (cAMP increase), most hits filed as activators; active means well fitted activation curve with a large enough effect; inconclusive means small, poorly fitted or top-dose-only effect, or another doubt; inactive means no such curve, though single readings can be large or run the other way; cell line not stated here;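 further: phosphodiesterase inhibitor Ro 20-1724 added with compounds to block cAMP breakdown; potency means the concentration at half of the fitted maximal effect; nearly all actives have a fitted effect of over 60% in size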
#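 Cells in DMEM/10% FBS with G418 were pretreated with compounds in DMSO plus […] (300 uM stock) for 30 min at 37C. cAMP was measured by HTRF (cAMP-d2 plus anti-cAMP antibody-K) after 30 min at room temperature.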
# RXFP1 ag: agonists of human relaxin receptor RXFP1. Q9HBX9. HEK293T-RXFP1 cAMP TR-FRET, 30 min; response scale: percent of porcine relaxin response, buffer zero. Potency, µM (series often up to 57.5 µM), inactives show top-dose activation, hits mostly activators. hit rate 0.3% among 370,000. AID 2676; active means well fitted activation curve with a large enough effect; inconclusive means small, poorly fitted or top-dose-only effect; further: potency means the concentration at half of the fitted maximal effect; on the % scale 0 is the no-effect control and ±100 the full control effect; nearly all actives have a fitted effect of over 60% in size
#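 HEK293T cells stably expressing RXFP1 were pretreated with the PDE4 inhibitor Ro 20174, exposed to compounds for 30 min at 37C, lysed, and cAMP was read by TR-FRET. Data normalized to buffer (basal) and 29 nM porcine relaxin (100%).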
# * = called active by the depositor; u = inconclusive; x = no result given; [ ] = another dose, or the depositor's remark. Shown are actives, neighbours in structure and some others; about 0.9% of the full set was active somewhere.
SMILES,RXFP1 antagonist,gsp antag,gsp ag,RXFP1 ag
CCC(=O)N1CCc2cc(Br)cc(S(=O)(=O)CCC(=O)Nc3ccc(CC)cc3)c21,-10.0,x,x,-1.4%
O=C(Cn1ncn2c(cc3ccccc32)c1=O)NCc1ccc(F)cc1,0.8,x,x,7.5%
Cc1ccc2nc(NC(=O)CSc3[nH]c(=O)ncc3C)sc2c1,-20.1,x,x,15.7%
CCOC(=O)c1cccc(NC(=O)CCc2nnc3ccc(N4CCCCC4)nn23)c1,24.5,-9.9%,35.5µM*,8.6%
Cc1ccc(NC(=O)CCc2nnc3ccc(N4CCN(C)CC4)nn23)cc1F,11.8,5.9%,u,25.1µM*
CNC(=S)N(Cc1ccco1)Cc1cc2cc(OC)c(OC)cc2[nH]c1=O,-2.5,6.31µM*,-3.2%[15.4 µM],-0.1%
S=c1[nH]nc(-c2cccnc2)n1/N=C/c1ccc(Br)s1,-4.1,u,-4.8%[15.4 µM],1.1%
COc1cccc(CNC(=O)c2cc(=O)[nH]c3ccc(S(=O)(=O)N4CCCC4)cc23)c1,x,x,x,0.8%
COc1ccc2[nH]c(=O)c(CN(CC3CCCO3)C(=O)Nc3ccc(F)cc3)cc2c1 (stereo unspecified),x,31.6µM*,10.5%,-0.6%
Brc1ccc(CSc2ncn[nH]2)cc1,5.6,31.6µM*,-2.0%,0.4%
COc1ccc(C(=O)NC2CCCCCC2)cc1S(=O)(=O)N1CCCC1,-4.4,11.2µM*,4.4%[15.4 µM],1.0%
CCc1ccccc1N(C(=O)c1snc(C(N)=O)c1N)C(C(=O)NCC1CCCO1)c1ccc(N(C)C)cc1 (stereo unspecified),-23.6,x,-15.8%[15.4 µM],u
CNC(=O)CN(CCN(CCN(CC(=O)[O-])CC(=O)NC)CC(=O)[O-])CC(=O)[O-].O.[Gd+3],-11.0,x,x,x
O=C(Nc1ccccc1N1CCOCC1)c1ccccc1NS(=O)(=O)c1ccc(F)cc1,u,-8.4%,4.6%[15.4 µM],1.9%
COc1cc(S(N)(=O)=O)cc(C(=O)O)c1OC,-7.2,x,x,x
Cc1cccc(C(=O)N(Cc2ccco2)Cc2ccccc2F)c1,-71.9*,x,x,-2.8%
CC1(c2ccccc2)OC(C(=O)O)=CC1=O (stereo unspecified),-1.3,x,x,x
COc1ccc(CSc2nc(O)cc(=O)n2CC(C)C)cc1F,-15.3,x,-2.4%[15.4 µM],-0.5%
O=C(Nc1ccccc1C(=O)O)c1ccc(NC(=O)c2ccc(Br)o2)cc1,-36.6,35.5µM*,22.3%,-2.4%
CCOc1ccc2nc(C)cc(Nc3ccccc3OCC)c2c1,x,x,x,1.6%
CCC1SC(=Nc2cccc(C)c2)NC1=O (stereo unspecified),-5.9,2.6%,-29.5%,-0.3%
CN(C)c1nc(-c2cn(CCC#N)c3ccccc23)cs1,-81.9*,u,-11.1%[15.4 µM],0.5%
Oc1ccccc1N=Nc1ccccc1O,-28.8,35.5µM*,-7.0%,2.8%
Cc1cc(C)c(S(=O)(=O)N2CCCOC2CNC(=O)C(=O)NCc2ccccn2)c(C)c1 (stereo unspecified),-11.5,11.2µM*,24.4%[15.4 µM],1.4%
COc1cccc2sc(N(Cc3cccnc3)C(=O)c3ccc(S(=O)(=O)N(C)C)cc3)nc12,-0.7,x,x,0.2%
SMILES,RXFP1 antagonist,gsp antag,gsp ag,RXFP1 ag
COC(=O)COc1ccc(S(=O)(=O)NCc2ccncc2)cc1,x,11.2µM*,-18.7%,2.4%
COc1ccc(-c2csc(NC(=O)c3ccccc3NS(=O)(=O)c3ccc(F)c(F)c3)n2)cc1,-27.4,31.6µM*,-12.9%[15.4 µM],0.7%
FC(F)(F)c1nc(N2CCCC2)ncc1-c1nnnn1-c1ccccc1,22.4,35.5µM*,-34.7%,1.0%
O=C1CC(c2nc3ccccc3[nH]2)CN1c1cccc(Cl)c1 (stereo unspecified),x,x,x,1.6%
C/C=C(/C(=C/C)c1ccc(OC(C)=O)cc1)c1ccc(OC(C)=O)cc1,-12.3,x,x,x
CCn1c2ccccc2c2cc(/C=N/NC(=O)c3ccncc3)ccc21,-7.8,x,-2.5%[15.4 µM],-0.3%
COc1ccc([N+](=O)[O-])cc1NC(=O)COC(=O)Cc1cc(OC)c(OC)c(OC)c1,2.3,50.1µM*,6.7%,1.3%
COc1ccc(C(C)=O)cc1CSc1nnc(Nc2ccccc2C)s1,x,11.2µM*,-46.3%,-0.2%
CCCCC/C=C/C/C=C/CCCCCCCC(=O)NC(C)c1ccccc1 (stereo unspecified),-27.4,x,x,x
CC(C)=CCC/C(C)=C/CC/C(C)=C/CCC(=O)OC/C=C(\C)CCC=C(C)C,-11.1,x,x,x
Cc1noc(NS(=O)(=O)c2ccc(NC(=O)c3ccc(N4C(=O)c5ccccc5C4=O)cc3)cc2)c1C,-32.6,3.2%,-1.7%[15.4 µM],4.9%
COc1ccc(-c2nc(C(=O)NCC3CCCO3)cc3c2[nH]c2ccccc23)cc1 (stereo unspecified),x,28.2µM*,x,4.0%
CCOC(=O)c1cccc(NC(=O)c2cc3sccc3n2C)c1,-4.8,35.5µM*,-1.6%,0.5%
COc1ccc(C(=O)/C=C2/C(=O)Nc3ccccc32)c(OC)c1,-86.1*,3.5%,5.5%[15.4 µM],5.9%
CCOC(=O)c1ccc(C#Cc2ccc3c(c2)C(C)(C)CCS3)nc1,-11.6,x,x,x
CC[n+]1c(/C=C/c2ccc(OC)c(OC)c2)ccc2ccccc21,-1.0,-4.5%,-32.1%,-1.1%
COCCn1c(=N)c(C(=O)NCCc2ccc(OC)cc2)cc2c(=O)n3cccc(C)c3nc21,-13.1,12.3%,1.1%,1.0%
CCOC(=O)c1c(C)[nH]c(C(=O)COC(=O)CCC(=O)c2ccc3c(c2)OCCO3)c1C,-1.9,28.2µM*,4.8%,0.3%
O=C(Cn1cnc2c(nnn2-c2ccccc2)c1=O)NCC1CCCO1 (stereo unspecified),13.8,4.5%,u,u
O=C(NCc1cccnc1)C1CCN(S(=O)(=O)c2cc(Cl)ccc2Cl)CC1,-88.0*,0.9%,6.1%,0.3%
O=C(O)C1Cc2ccccc2CN1C(=O)CSc1nnc2ccccn12 (stereo unspecified),8.5,16.7%,33.1%[15.4 µM],35.5µM*
COc1ccc(C(O)(C2CCCCC2)C(CN2CCOCC2)c2ccccc2)cc1 (stereo unspecified),-89.7*,-18.8%,-1.7%,0.0%
Cn1c(=O)cc(SCC(=O)N2CCN(c3ccccc3F)CC2)c2ccc(Cl)cc21,0.9,x,x,6.0%
c1ccc(CC(Nc2ccccn2)c2ccccc2)cc1 (stereo unspecified),-60.2*,-2.4%,-4.1%[15.4 µM],0.0%
CSc1cccc(NC(=O)C2CCN(S(=O)(=O)c3cnc[nH]3)CC2)c1,-62.5*,10.4%,-5.8%,2.9%
COc1cc2c(cc1OC)CN(C(=O)[C@H](C)N[C@@H](CCc1ccccc1)C(=O)O)[C@H](C(=O)O)C2,23.2,x,x,x
Cn1sc(NC(=O)c2cccc(Cl)c2)nc1=O,-25.4,28.2µM*,15.4%,1.3%
